# Assay results reported in publication PMC9911399, “Two distinct binding modes provide the RNA-binding protein RbFox with extraordinary sequence specificity”.
# Changes are numbered by the printed parent chain; changes in the protein carry UniProt numbers. Over roughly 16,000 sequences, “ka relative to ugcaugu” has its median near 0.096; the highest 2% begin near 0.35. Only a selection was taken, and the highest values are over-represented in it overall.
# T1: RBFOX1 RRM RbFoxmut (Fox-RRM*) (Homo sapiens, UniProt Q9NWB1 109-208, R118D;E147R;N151S;E152T)
# T1 sequence: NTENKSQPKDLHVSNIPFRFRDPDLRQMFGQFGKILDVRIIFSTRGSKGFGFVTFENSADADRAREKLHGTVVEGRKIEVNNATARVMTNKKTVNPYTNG
# B1: GCUACCU (DNA:RNA)
# RNA: GGGAGACCGGAAUUCAGAUUGUCCGCUACCUUUAAAUCCCGUCGUAGCCACCA
# DNA 1: CAATCTGAATTCCGGTCTCCC
# DNA 2: TGGTGGCTACGACGGGATT
# B2: CCGCCGU (DNA:RNA)
# RNA: B1 RNA with G25C, U27G, A28C, C30G
# DNA 1: CAATCTGAATTCCGGTCTCCC
# DNA 2: TGGTGGCTACGACGGGATT
# B3: AUGCGAA (DNA:RNA)
# RNA: GGGAGACCGGAAUUCAGAUUGUCCAUGCGAAUUAAAUCCCGUCGUAGCCACCA
# DNA 1: CAATCTGAATTCCGGTCTCCC
# DNA 2: TGGTGGCTACGACGGGATT
# B4: CUGUCGA (DNA:RNA)
# RNA: B3 RNA with A25C, C28U, G29C, A30G
# DNA 1: CAATCTGAATTCCGGTCTCCC
# DNA 2: TGGTGGCTACGACGGGATT
# B5: AAGGGCC (DNA:RNA)
# RNA: B3 RNA with U26A, C28G, A30C, A31C
# DNA 1: CAATCTGAATTCCGGTCTCCC
# DNA 2: TGGTGGCTACGACGGGATT
# B6: CUCUACC (DNA:RNA)
# RNA: B3 RNA with A25C, G27C, C28U, G29A, A30C, A31C
# DNA 1: CAATCTGAATTCCGGTCTCCC
# DNA 2: TGGTGGCTACGACGGGATT
# B7: UAGCGCA (DNA:RNA)
# RNA: B3 RNA with A25U, U26A, A30C
# DNA 1: CAATCTGAATTCCGGTCTCCC
# DNA 2: TGGTGGCTACGACGGGATT
# B8: GUCCUCG (DNA:RNA)
# RNA: B3 RNA with A25G, G27C, G29U, A30C, A31G
# DNA 1: CAATCTGAATTCCGGTCTCCC
# DNA 2: TGGTGGCTACGACGGGATT
# B9: CGUAUGA (DNA:RNA)
# RNA: B1 RNA with G25C, C26G, C29U, C30G, U31A
# DNA 1: CAATCTGAATTCCGGTCTCCC
# DNA 2: TGGTGGCTACGACGGGATT
# B10: GGUAUGA (DNA:RNA)
# RNA: B1 RNA with C26G, C29U, C30G, U31A
# DNA 1: CAATCTGAATTCCGGTCTCCC
# DNA 2: TGGTGGCTACGACGGGATT
# B11: UCGUCCG (DNA:RNA)
# RNA: B1 RNA with G25U, U27G, A28U, U31G
# DNA 1: CAATCTGAATTCCGGTCTCCC
# DNA 2: TGGTGGCTACGACGGGATT
# B12: GUUAUGA (DNA:RNA)
# RNA: B1 RNA with C26U, C29U, C30G, U31A
# DNA 1: CAATCTGAATTCCGGTCTCCC
# DNA 2: TGGTGGCTACGACGGGATT
# B13: UCGUAUG (DNA:RNA)
# RNA: B3 RNA with A25U, U26C, C28U, G29A, A30U, A31G
# DNA 1: CAATCTGAATTCCGGTCTCCC
# DNA 2: TGGTGGCTACGACGGGATT
# B14: UAGUCAA (DNA:RNA)
# RNA: B3 RNA with A25U, U26A, C28U, G29C
# DNA 1: CAATCTGAATTCCGGTCTCCC
# DNA 2: TGGTGGCTACGACGGGATT
# B15: GUUGUUC (DNA:RNA)
# RNA: B1 RNA with C26U, A28G, C29U, C30U, U31C
# DNA 1: CAATCTGAATTCCGGTCTCCC
# DNA 2: TGGTGGCTACGACGGGATT
# B16: GAAAUCG (DNA:RNA)
# RNA: B1 RNA with C26A, U27A, C29U, U31G
# DNA 1: CAATCTGAATTCCGGTCTCCC
# DNA 2: TGGTGGCTACGACGGGATT
# B17: UGAACCG (DNA:RNA)
# RNA: B1 RNA with G25U, C26G, U27A, U31G
# DNA 1: CAATCTGAATTCCGGTCTCCC
# DNA 2: TGGTGGCTACGACGGGATT
# B18: GAAUUGU (DNA:RNA)
# RNA: B1 RNA with C26A, U27A, A28U, C29U, C30G
# DNA 1: CAATCTGAATTCCGGTCTCCC
# DNA 2: TGGTGGCTACGACGGGATT
# B19: UGAAUUG (DNA:RNA)
# RNA: B1 RNA with G25U, C26G, U27A, C29U, C30U, U31G
# DNA 1: CAATCTGAATTCCGGTCTCCC
# DNA 2: TGGTGGCTACGACGGGATT
# B20: UGAAUCG (DNA:RNA)
# RNA: B1 RNA with G25U, C26G, U27A, C29U, U31G
# DNA 1: CAATCTGAATTCCGGTCTCCC
# DNA 2: TGGTGGCTACGACGGGATT
# B21: CGAUCGC (DNA:RNA)
# RNA: B1 RNA with G25C, C26G, U27A, A28U, C30G, U31C
# DNA 1: CAATCTGAATTCCGGTCTCCC
# DNA 2: TGGTGGCTACGACGGGATT
# B22: GGAUCGC (DNA:RNA)
# RNA: B1 RNA with C26G, U27A, A28U, C30G, U31C
# DNA 1: CAATCTGAATTCCGGTCTCCC
# DNA 2: TGGTGGCTACGACGGGATT
# B23: GAAUCGC (DNA:RNA)
# RNA: B1 RNA with C26A, U27A, A28U, C30G, U31C
# DNA 1: CAATCTGAATTCCGGTCTCCC
# DNA 2: TGGTGGCTACGACGGGATT
# B24: GAACCGU (DNA:RNA)
# RNA: B1 RNA with C26A, U27A, A28C, C30G
# DNA 1: CAATCTGAATTCCGGTCTCCC
# DNA 2: TGGTGGCTACGACGGGATT
# B25: GAAUCGU (DNA:RNA)
# RNA: B1 RNA with C26A, U27A, A28U, C30G
# DNA 1: CAATCTGAATTCCGGTCTCCC
# DNA 2: TGGTGGCTACGACGGGATT
# B26: GAAUCCG (DNA:RNA)
# RNA: B1 RNA with C26A, U27A, A28U, U31G
# DNA 1: CAATCTGAATTCCGGTCTCCC
# DNA 2: TGGTGGCTACGACGGGATT
# B27: CGAAUCG (DNA:RNA)
# RNA: B1 RNA with G25C, C26G, U27A, C29U, U31G
# DNA 1: CAATCTGAATTCCGGTCTCCC
# DNA 2: TGGTGGCTACGACGGGATT
# Molecular target: T1, RBFOX1 RRM RbFoxmut (Fox-RRM*)
# Experiment: EMSA; HiTS-Eq, 1 nM pool, 10 min; buffer printed only for the single-RNA assays: 10 mM Tris pH 7.5, 150 mM NaCl, 3.4 mM EDTA, 0.001% NP-40, 30 C
# Settings: tags: His6 N-terminal (pET28a); label: 5' 32P
# Outline: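 Purified wild-type or mutant RbFox RRM at increasing concentrations was equilibrated with 1 nM of 5′-radiolabelled RNA carrying 7 randomized nucleotides for 10 min in 50 µL. Unbound RNA was separated by 8% native PAGE and sequenced. Relative association constants came from read-count changes of each RNA species compared with the control reaction, normalised to the cognate motif.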
row,Binder,binding signal
1,B1,0.0731 KA relative to UGCAUGU
2,B2,0.133 KA relative to UGCAUGU
3,B3,0.131 KA relative to UGCAUGU
4,B4,0.0775 KA relative to UGCAUGU
5,B5,0.148 KA relative to UGCAUGU
6,B6,0.0729 KA relative to UGCAUGU
7,B7,0.124 KA relative to UGCAUGU
8,B8,0.114 KA relative to UGCAUGU
9,B9,0.258 KA relative to UGCAUGU
10,B10,0.468 KA relative to UGCAUGU
11,B11,0.0959 KA relative to UGCAUGU
12,B12,0.206 KA relative to UGCAUGU
13,B13,0.87 KA relative to UGCAUGU
14,B14,0.0801 KA relative to UGCAUGU
15,B15,0.106 KA relative to UGCAUGU
16,B16,0.0585 KA relative to UGCAUGU
17,B17,0.0911 KA relative to UGCAUGU
18,B18,0.192 KA relative to UGCAUGU
19,B19,0.174 KA relative to UGCAUGU
20,B20,0.363 KA relative to UGCAUGU
21,B21,0.0736 KA relative to UGCAUGU
22,B22,0.23 KA relative to UGCAUGU
23,B23,0.512 KA relative to UGCAUGU
24,B24,0.126 KA relative to UGCAUGU
25,B25,0.576 KA relative to UGCAUGU
26,B26,0.219 KA relative to UGCAUGU
27,B27,0.374 KA relative to UGCAUGU
